What all share (parameters): scale not given: direction of the effect not stated beside the values
Assay [1] concerns the target Protein translocase subunit SecA (Escherichia coli (strain K12)) (UniProt P10408). The assay can be described thus: Assay to Identify E. coli SecA ATPase Inhibitors. Particulars: 30 µM. The class given is functional.
In assay [2] the target is T1, Ubiquitin-activating enzyme e1, putative (Leishmania donovani (strain BPK282A1)) (UniProt E9BSI1).
T1 sequence (whole entry): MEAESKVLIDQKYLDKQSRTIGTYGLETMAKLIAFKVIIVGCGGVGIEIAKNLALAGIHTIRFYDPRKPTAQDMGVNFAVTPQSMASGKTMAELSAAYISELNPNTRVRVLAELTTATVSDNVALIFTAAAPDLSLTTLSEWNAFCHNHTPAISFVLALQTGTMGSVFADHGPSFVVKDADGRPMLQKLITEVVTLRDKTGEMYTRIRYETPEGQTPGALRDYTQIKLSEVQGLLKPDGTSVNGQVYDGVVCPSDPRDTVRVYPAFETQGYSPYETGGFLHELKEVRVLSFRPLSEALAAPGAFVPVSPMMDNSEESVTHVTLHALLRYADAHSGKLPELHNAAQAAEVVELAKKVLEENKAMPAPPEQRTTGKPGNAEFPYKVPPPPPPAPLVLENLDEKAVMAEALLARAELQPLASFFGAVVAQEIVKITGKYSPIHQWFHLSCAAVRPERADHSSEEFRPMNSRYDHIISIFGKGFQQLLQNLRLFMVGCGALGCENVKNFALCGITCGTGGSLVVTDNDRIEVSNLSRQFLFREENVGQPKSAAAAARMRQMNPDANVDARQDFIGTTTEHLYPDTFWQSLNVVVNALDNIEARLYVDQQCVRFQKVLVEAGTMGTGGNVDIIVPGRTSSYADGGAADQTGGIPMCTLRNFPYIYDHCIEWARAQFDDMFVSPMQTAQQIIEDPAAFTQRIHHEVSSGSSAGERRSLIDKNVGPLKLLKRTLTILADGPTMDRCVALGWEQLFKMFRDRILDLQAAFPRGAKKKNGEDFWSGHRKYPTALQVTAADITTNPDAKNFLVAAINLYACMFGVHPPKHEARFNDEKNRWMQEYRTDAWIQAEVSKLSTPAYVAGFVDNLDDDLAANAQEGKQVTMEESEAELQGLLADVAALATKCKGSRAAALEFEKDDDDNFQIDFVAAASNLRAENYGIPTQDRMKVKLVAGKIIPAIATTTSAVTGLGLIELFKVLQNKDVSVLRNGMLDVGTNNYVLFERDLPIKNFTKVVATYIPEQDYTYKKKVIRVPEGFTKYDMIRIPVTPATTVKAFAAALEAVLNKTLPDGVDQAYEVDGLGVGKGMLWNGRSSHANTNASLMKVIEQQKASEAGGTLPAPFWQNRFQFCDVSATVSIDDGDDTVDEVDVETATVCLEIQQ
The assay can be described thus: Leishmania donovani Ubiquitin Activating Enzyme (LdE1). The class given is functional. The settings on record: 30 µM.

Assay [3] deals with AMP-activated protein kinase, AMPK (Homo sapiens) (UniProt P54646+O43741+P54619+Q9UGJ0+Q9Y478+Q13131+Q9UGI9). As to the kind of experiment: AMP-dependent Kinase enzyme assay. An in vitro enzyme assay that detects ADP turnover that is directly proportional to AMPK activity. This uses naive AMPK that is activated during the assay with MK-8722. The class given is functional. Particulars: 30 µM.

For assay [4], the target named is Sialic acid-binding Ig-like lectin 9 (Homo sapiens) (UniProt Q9Y336). The assay can be described thus: Hs-Siglec9 ALPHAscreen SOP 20170721. The settings on record: 10 µM. On the technique in general: In Alpha technology, singlet oxygen from a donor bead excites a nearby acceptor bead.
Another assay has as its system Trypanosoma cruzi. The assay can be described thus: Trypanosoma cruzi phosphomannomutase and mannose-1-phosphate guanylyltransferase assay. The class given is functional. The settings on record: 10 µM.
In assay [5] the target is T2, Arginase-2, mitochondrial (Homo sapiens) (UniProt P78540).
T2 sequence (whole entry): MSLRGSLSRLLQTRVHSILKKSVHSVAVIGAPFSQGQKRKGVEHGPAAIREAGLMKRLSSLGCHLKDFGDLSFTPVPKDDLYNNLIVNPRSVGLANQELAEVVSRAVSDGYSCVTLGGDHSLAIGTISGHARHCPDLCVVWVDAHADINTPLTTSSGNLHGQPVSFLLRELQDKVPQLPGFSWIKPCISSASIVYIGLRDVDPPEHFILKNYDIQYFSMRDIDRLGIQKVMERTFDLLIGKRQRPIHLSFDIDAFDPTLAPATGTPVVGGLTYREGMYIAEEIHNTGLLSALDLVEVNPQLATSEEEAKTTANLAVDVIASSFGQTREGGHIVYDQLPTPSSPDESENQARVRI
The assay can be described thus: in vitro enzyme assay to detect the production of urea directly proportional to the activity of Arginase II. Note: in the data most compounds retested in dose-response had high values. The class given is functional. The settings on record: 33.3 µM.

Assay [6] addresses T3, Proteasome subunit beta (Trypanosoma cruzi) (UniProt O96673).
T3 sequence (whole entry): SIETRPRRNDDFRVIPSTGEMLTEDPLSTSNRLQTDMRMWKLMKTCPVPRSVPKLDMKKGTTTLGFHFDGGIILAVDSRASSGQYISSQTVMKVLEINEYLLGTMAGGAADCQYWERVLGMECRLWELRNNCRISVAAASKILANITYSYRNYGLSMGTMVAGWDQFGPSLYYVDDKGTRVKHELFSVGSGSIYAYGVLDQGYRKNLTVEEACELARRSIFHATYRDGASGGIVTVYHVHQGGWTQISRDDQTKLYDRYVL
As to the kind of experiment: Trypanosoma cruzi proteasome chymotrypsin-like activity (TcProtChymo) assay. Note: in the data most compounds retested in dose-response had high values. The class given is functional. Particulars: 9.37 µM.

A further assay is filed under the species Homo sapiens. As to the kind of experiment: To identify inhibition of the IFN signalling (Jak-Stat) pathway via expression of an eGFP reporter gene under the control of an IFN-stimulated response element (ISRE) containing MxA promoter. The assay is classed as functional. Particulars: 30 µM. (Reporter assays use an easily measured gene product as a stand-in for the process of interest.)

Assay [7] addresses T4, Tyrosyl-tRNA synthetase, putative (Trypanosoma cruzi (strain CL Brener)) (UniProt Q4DSP6).
T4 sequence (whole entry): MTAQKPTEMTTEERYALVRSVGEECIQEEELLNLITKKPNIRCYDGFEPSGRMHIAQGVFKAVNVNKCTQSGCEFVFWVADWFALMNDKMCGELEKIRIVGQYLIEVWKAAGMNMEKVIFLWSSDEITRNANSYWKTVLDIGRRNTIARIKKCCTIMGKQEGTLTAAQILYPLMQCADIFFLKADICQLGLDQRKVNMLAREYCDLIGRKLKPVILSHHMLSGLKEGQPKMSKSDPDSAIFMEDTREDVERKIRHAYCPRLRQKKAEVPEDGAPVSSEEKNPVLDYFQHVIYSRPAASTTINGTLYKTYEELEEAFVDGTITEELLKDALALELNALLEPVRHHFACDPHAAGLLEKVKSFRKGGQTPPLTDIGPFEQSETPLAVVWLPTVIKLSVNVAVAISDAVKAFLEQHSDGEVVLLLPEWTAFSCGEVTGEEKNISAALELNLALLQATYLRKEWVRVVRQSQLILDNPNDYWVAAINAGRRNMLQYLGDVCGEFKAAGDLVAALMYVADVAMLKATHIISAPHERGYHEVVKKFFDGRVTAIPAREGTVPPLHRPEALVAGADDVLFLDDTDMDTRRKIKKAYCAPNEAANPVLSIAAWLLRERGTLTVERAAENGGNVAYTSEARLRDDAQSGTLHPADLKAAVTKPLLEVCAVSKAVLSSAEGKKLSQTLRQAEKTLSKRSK
The assay can be described thus: Trypanosoma cruzi tyrosyl tRNA synthetase (TcYRS) _High Tyrosine SOP. Note: in the data most compounds retested in dose-response had high values. The settings on record: 30 µM. The assay is classed as functional.

Assay [8] addresses T4, Tyrosyl-tRNA synthetase, putative (Trypanosoma cruzi (strain CL Brener)). The assay can be described thus: Trypanosoma cruzi tyrosyl tRNA synthetase (TcYRS) SOP. The assay is classed as functional. The settings on record: 30 µM.
The target of assay [9] is Chromo domain-containing protein 1 (Saccharomyces cerevisiae (strain ATCC 204508 / S288c) (Baker's yeast)) (UniProt P32657). As to the kind of experiment: ScCHD-1 Enzyme Inhibition Assay. Note: in the data most compounds retested in dose-response had high values. The class given is functional. Particulars: 30 µM.

For some assays here: Measured potencies and affinities stand elsewhere.

The values that follow come from ChEMBL document CHEMBL3988442, “University of Dundee, Small-Polar-MMV Screening Library” (2021).

Chromo domain-containing protein 1 (Saccharomyces cerevisiae (strain ATCC 204508 / S288c) (Baker's yeast)), sequence (P32657 whole entry, the tested form may be a part): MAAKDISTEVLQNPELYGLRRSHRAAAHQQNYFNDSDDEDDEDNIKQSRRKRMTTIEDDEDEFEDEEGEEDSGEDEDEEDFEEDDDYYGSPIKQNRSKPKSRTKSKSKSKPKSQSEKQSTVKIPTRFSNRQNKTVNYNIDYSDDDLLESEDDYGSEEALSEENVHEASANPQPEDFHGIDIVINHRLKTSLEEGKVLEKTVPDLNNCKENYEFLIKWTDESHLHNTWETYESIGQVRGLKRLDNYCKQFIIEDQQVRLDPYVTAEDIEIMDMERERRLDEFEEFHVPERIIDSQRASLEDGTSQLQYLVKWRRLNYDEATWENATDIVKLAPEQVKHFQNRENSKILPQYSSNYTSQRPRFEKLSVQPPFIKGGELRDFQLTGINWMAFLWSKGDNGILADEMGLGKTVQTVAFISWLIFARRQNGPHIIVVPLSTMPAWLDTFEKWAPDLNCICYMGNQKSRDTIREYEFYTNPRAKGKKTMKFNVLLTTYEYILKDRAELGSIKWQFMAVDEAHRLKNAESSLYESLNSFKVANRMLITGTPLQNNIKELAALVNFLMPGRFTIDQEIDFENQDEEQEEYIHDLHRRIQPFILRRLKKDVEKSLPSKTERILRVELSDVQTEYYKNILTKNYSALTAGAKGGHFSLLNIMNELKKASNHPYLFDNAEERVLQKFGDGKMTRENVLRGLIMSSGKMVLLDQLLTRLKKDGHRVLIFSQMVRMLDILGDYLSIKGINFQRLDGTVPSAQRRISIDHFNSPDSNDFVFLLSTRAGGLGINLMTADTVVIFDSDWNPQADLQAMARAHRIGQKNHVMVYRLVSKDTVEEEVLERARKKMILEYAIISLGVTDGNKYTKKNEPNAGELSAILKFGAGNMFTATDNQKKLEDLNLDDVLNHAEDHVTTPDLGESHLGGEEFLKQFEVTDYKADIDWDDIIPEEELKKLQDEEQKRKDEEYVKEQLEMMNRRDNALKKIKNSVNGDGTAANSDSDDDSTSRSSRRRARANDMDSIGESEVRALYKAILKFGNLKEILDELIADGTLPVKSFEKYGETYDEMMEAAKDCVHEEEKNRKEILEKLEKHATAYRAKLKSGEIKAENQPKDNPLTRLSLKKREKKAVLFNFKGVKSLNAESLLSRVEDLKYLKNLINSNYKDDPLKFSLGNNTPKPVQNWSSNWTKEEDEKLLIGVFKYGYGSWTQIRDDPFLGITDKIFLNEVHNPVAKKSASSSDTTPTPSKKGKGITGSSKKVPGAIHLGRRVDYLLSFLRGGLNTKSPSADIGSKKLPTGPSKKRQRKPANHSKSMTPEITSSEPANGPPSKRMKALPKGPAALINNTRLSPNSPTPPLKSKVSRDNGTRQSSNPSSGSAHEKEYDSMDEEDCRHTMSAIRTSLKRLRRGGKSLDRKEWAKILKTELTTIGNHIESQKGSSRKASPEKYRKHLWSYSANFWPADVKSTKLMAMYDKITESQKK
Protein translocase subunit SecA (Escherichia coli (strain K12)), sequence (P10408 whole entry): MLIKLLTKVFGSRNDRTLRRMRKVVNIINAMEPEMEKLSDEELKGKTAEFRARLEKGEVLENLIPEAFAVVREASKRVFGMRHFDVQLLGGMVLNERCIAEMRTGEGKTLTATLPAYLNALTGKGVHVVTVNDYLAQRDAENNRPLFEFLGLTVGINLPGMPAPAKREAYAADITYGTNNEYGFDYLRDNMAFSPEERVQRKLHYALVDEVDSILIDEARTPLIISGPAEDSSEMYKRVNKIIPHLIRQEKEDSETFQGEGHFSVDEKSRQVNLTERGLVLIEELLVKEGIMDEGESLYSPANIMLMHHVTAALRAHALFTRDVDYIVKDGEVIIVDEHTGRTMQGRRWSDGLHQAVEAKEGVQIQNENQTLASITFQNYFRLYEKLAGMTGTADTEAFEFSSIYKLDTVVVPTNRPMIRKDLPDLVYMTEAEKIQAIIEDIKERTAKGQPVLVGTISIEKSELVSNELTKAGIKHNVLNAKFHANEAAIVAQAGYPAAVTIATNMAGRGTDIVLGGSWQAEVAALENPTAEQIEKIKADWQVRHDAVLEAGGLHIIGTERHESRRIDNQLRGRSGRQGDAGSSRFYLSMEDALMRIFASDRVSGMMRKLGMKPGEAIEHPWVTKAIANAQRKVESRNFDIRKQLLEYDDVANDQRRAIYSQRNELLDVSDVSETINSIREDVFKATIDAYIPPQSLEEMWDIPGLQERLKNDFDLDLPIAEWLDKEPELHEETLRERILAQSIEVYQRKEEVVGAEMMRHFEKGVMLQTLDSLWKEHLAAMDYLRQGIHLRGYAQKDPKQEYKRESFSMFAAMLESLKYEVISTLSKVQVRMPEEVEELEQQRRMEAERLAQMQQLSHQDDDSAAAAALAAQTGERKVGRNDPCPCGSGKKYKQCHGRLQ
Sialic acid-binding Ig-like lectin 9 (Homo sapiens), sequence (Q9Y336 whole entry): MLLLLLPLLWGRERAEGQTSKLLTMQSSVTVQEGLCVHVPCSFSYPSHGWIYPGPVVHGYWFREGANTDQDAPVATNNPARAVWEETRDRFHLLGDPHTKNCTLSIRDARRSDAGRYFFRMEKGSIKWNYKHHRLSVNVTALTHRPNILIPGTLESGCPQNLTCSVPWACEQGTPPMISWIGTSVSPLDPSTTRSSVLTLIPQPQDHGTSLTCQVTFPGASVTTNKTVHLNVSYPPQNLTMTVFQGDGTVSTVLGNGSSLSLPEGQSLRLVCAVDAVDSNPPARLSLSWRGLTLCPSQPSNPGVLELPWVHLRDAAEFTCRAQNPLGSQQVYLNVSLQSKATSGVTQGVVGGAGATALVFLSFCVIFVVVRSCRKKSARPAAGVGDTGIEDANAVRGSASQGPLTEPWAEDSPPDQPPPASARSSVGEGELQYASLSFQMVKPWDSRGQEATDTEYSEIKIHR

As for `CCc1nc(C(=O)NCc2ccc(N3CCNC(=O)C3)c(F)c2)c[nH]1`, the Percent Effect in [1] was 2.33%; in assay [2] it was 18.9%; in assay [3] it was -4.78%; in assay [4], 31.7%; in the assay with Trypanosoma cruzi it was 4.63%; in assay [5], -3.81%. The Percent Effect is 20% in [6]; 13.4% in the assay listed under Homo sapiens; 5.82% in [7]; 12.2% in assay [8]; -2.24% in [9].
Take `COC(=O)CNC(=O)CSCc1nc(O)c2cc(C(C)C)sc2n1`: the Percent Effect was 0.0478% in [1]; -6.67% in [2]; 10.7% in assay [3]; 2.72% in [4]; -2.95% in the assay with Trypanosoma cruzi; -9.68% in assay [5]. Also, the Percent Effect in [6] was 7.58%; in the assay filed under Homo sapiens, -3.98%; in assay [7] it was -3.17%; in assay [8] it was 5.13%; in assay [9], -1.35%.
`c1cnnc(N2CCCC2CNc2nc3ccccc3o2)c1` (stereo not given): the Percent Effect in [1] is -5.3%; in assay [2], 11.4%; in assay [3], 3.62%; in [4], 9.59%; with Trypanosoma cruzi it was 1.33%; in assay [5], 4.95%. Also, the Percent Effect in [6] was 11.5%; in the assay listed under Homo sapiens, 11.9%; in assay [7], 0%; in assay [8] it was 20.2%; in assay [9], -16%.
For `COCC1CN(C(=O)c2ccnnc2)Cc2c1cnn2C` (stereo not given), the Percent Effect was -3.58% in assay [1]; -5.33% in [2]; 7.75% in assay [3]; -1.95% in [4]; 4.33% with Trypanosoma cruzi; -3.5% in assay [5]. Also, the Percent Effect in assay [6] is 9.6%; in the assay listed under Homo sapiens it was 9.47%; in assay [7], 4.25%; in assay [8], 1.28%; in assay [9], -4.09%.
For the compound `O=C(NCc1ccc(-c2ccn[nH]2)cc1)N1CCC(N2CCCC2)C1` (stereo not given), the Percent Effect in [1] is -6.43%; in assay [2], 2.63%; in [3] it was -5.77%; in assay [4], 6.24%; with Trypanosoma cruzi it was 1.59%; in assay [5], -5.4%. For the same compound, the Percent Effect in assay [6] was 4.65%; in the assay listed under Homo sapiens it was 5.01%; in [7], 10.3%; in [8], 18.5%; in [9], 1.9%.
`CC(C(=O)Nc1cccc(N2CCCCC2)c1)n1cncn1` (stereo not given): the Percent Effect in assay [1] is -7.36%; in assay [2], 13.5%; in assay [3], -9.41%; in assay [4] it was 28.7%; in the assay on Trypanosoma cruzi, 3.11%; in [5], -3.61%. The Percent Effect was 10.3% in [6]; 0.641% in the assay filed under Homo sapiens; 5.42% in assay [7]; 23.5% in assay [8]; -10.9% in [9].
On to `O=C(C1CCOCC1)N1CCC2(CC1)CC(Oc1ccccc1)CO2` (stereo not given), for which the Percent Effect in [1] was 0.293%; in assay [2] it was 8.22%; in [3] it was -6.45%; in assay [4], 5.89%; in the assay with Trypanosoma cruzi it was 0.595%; in assay [5] it was -5.59%. The Percent Effect in assay [6] was 7.28%; in the assay listed under Homo sapiens, 14.1%; in assay [7] it was 6.25%; in assay [8], 16.1%; in assay [9] it was -0.343%.
With `COc1cccc(S(=O)(=O)NC2CNC(=O)C2)c1` (stereo not given), the Percent Effect in [1] is -6%; in assay [2], 2.74%; in assay [3] it was 3.51%; in assay [4], 9.97%; in the assay on Trypanosoma cruzi, 6.66%; in [5] it was -1.36%. Besides, the Percent Effect in assay [6] was 2.31%; in the assay listed under Homo sapiens it was -0.016%; in [7], 4.3%; in [8] it was 12.5%; in assay [9], -5.21%.
On to `CCc1ccccc1-n1nnc(C(=O)O)c1-c1ccccn1`, for which the Percent Effect was -2.26% in assay [1]; 13.2% in [2]; 1.03% in assay [3]; -0.0352% in assay [4]; 1.85% with Trypanosoma cruzi; 1.18% in assay [5]. The Percent Effect is 23.5% in [6]; -17.6% in the assay listed under Homo sapiens; 4.25% in assay [7]; 13% in [8]; -6.21% in [9].
For the compound `Cc1nc(C2CCCN2C(=O)c2cc3c(s2)CCCC3)no1` (stereo not given), the Percent Effect is -3.05% in assay [1]; 0% in assay [2]; 2.69% in assay [3]; 3.43% in assay [4]; 3.95% in the assay on Trypanosoma cruzi; 4.98% in assay [5]. Moreover, the Percent Effect in assay [6] is 3.51%; in the assay filed under Homo sapiens it was 5.26%; in assay [7], -0.49%; in [8], 0%; in assay [9] it was 5.53%.
